# Values joined by “and” are separate entries in the source; they are usually repeats but may differ in a detail not shown here. Identical values can stand only once. Results filed as inconclusive are left out. Where a call stands in place of a potency, no number is given. Values without a mark were called inactive. Active and inactive are the calls of the source. Calls come from the whole dose curve; as a rule, active = well fitted cell-killing curve with a large enough effect; inconclusive = small, poorly fitted or top-dose-only effect, or effect the other way; inactive = no such curve, though single readings can be large or run the other way.
# Assays:
# [1] = Viability qHTS for spleen associated tyrosine kinase inhibitor (SYKi) naive MV4-11 cells (AID 1963823); note: nearly all actives have a fitted effect of over 40% in size
# Summary of the method: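 qHTS, SYK inhibitor-naive MV4-11; 500 cells/well; 72 hr compound exposure, 37 C; CellTiter-Glo added, 10 min RT; luminescence read.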
# [2] = Viability qHTS for spleen associated tyrosine kinase inhibitor (SYKi) drug resistant MV4-11 cells (AID 1963824); note: nearly all actives have a fitted effect of over 35% in size
# Summary of the method: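 CellTiter-Glo luminescence, read 10 min after reagent addition, reports viability after a 72 hr compound exposure. Cells are an MV4-11 line made resistant to SYK inhibition, seeded at 500 per well onto compound-containing plates.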
# Potency is the fitted concentration of half-maximal effect.
SMILES,Potency [1],Potency [2],viability (% of control) [1],"viability, % of control [2]"
CC1=C(C(=O)O)/C(=C/CO[C@@H]2O[C@H](COC(=O)/C=C/c3ccc(O)cc3)[C@@H](O)[C@H](O)[C@H]2O)C(O)C1 (stereo partly specified),inactive,inactive,,
O=C(O)c1ccc(O)c2ncc(N3CCCN(CCc4cccc5ccccc45)CC3)cc12,18.4 µM (active),10.3 µM (active),,
COc1ccnc2[nH]cc(C(=O)C(=O)N3CCN(C(=O)c4ccccc4)CC3C)c12 (stereo unspecified),inactive,inactive,,
C[C@@H]1O[C@@H](O[C@H]2[C@H](O)[C@@H](O[C@@H]3O[C@H](CO)[C@H](O)[C@H](O)[C@H]3O)[C@H](O[C@H]3CC[C@@]4(C)C(CC[C@]5(C)C4CC=C4[C@@H]6CC(C)(C)CC[C@]6(C(=O)O[C@@H]6O[C@H](CO)[C@@H](O)[C@H](O)[C@H]6O)CC[C@]45C)C3(C)C)O[C@@H]2C(=O)O)[C@H](O)[C@H](O)[C@H]1O (stereo partly specified),,,82.7% [at 9.25 µM],90.8% [at 9.25 µM]
CC(=O)O[C@@H]1[C@H](OC(C)=O)C[C@@]2(C)C(CC[C@@H](C)[C@]23Cc2c(O)cc4c(c2O3)CN([C@@H](CCC(=O)O)C(=O)O)C4=O)C1(C)C (stereo partly specified),inactive,inactive,,
C=CC(C)(C)O[C@@H]1O[C@H](CO[C@@H]2OC[C@](O)(CO)[C@H]2O)[C@@H](O)[C@H](O)[C@H]1O,inactive,inactive,,
Fc1ccc(C2CCNC[C@H]2COc2ccc3c(c2)OCO3)cc1 (stereo partly specified),16.4 µM (active),9.2 µM (active),,
Nc1nccn2c(C3CCC(C(=O)O)CC3)nc(-c3cc4cccc(Cl)c4[nH]3)c12 (stereo unspecified),0.934 µM (active),580 nM (active) and 1.48 µM (active),,
Cn1nccc1Nc1nccc(-c2ccn([C@H](CO)c3ccc(Cl)c(F)c3)c(=O)c2)n1,7.31 µM (active),4.61 µM (active) and 6.61 µM (active),,
CONC(=O)c1ccccc1Nc1cc(Nc2cc(C)nn2C(C)C)ncc1Cl,6.61 µM (active),13.2 µM (active),,
C[C@@H]1O[C@@H](O[C@@H]2[C@@H](O)[C@@H](O[C@]3(CO)O[C@H](CO)[C@@H](O)[C@@H]3OC(=O)/C=C/c3ccc(O)cc3)O[C@H](CO)[C@H]2OC(=O)/C=C/c2ccc(O)cc2)[C@H](O)[C@H](O)[C@H]1O[C@@H]1O[C@@H](C)[C@H](O[C@@H]2OC[C@](O)(CO)[C@H]2O)[C@@H](O)[C@H]1O,,,90% [at 9.25 µM],102% [at 9.25 µM]
CNc1cc2c(Nc3cccc(Br)c3)ncnc2cn1,18.4 µM (active),23.1 µM (active),,
O=C(/C=C/c1ccccc1)OC[C@]12O[C@H]1[C@@H](O)[C@@H]1C=CO[C@@H](O[C@@H]3O[C@H](CO)[C@@H](O)[C@H](O)[C@H]3O)[C@@H]12,inactive,inactive,,
NC(=O)[C@H](O[C@@H]1O[C@H](CO)[C@@H](O)[C@H](O)[C@H]1O)c1ccccc1,inactive,inactive,,
OCC(CO)(CO)NCC(O)Cn1c2ccc(Cl)cc2c2cc(Cl)ccc21 (stereo unspecified),20.6 µM (active),11.6 µM (active),,
C[C@@H]1C(=O)O[C@H](C)[C@H]1CC(=O)[C@](C)(O)[C@H]1CC[C@@]2(O)C3=CC(=O)[C@@H]4C[C@@H](O)[C@@H](O)C[C@]4(C)C3CC[C@]12C (stereo partly specified),inactive,inactive,,
CCn1cc(C2=NOC(C(=O)Nc3c(C)n(C)n(-c4ccccc4)c3=O)C2)c(C)n1 (stereo unspecified),inactive,inactive,,
O=C(/C=C/c1ccc(O)cc1)OCC1=C[C@@H](O)[C@@H]2C=CO[C@@H](O[C@@H]3O[C@H](CO)[C@@H](O)[C@H](O)[C@H]3O)[C@H]12,inactive,inactive,,
O=C(Nc1cccc(Nc2nccc(Nc3cccc(C(F)(F)F)c3)n2)c1)C1CC1,1.84 µM (active),1.84 µM (active),,
C=C(C)[C@@H]1CC[C@]2(C(=O)O)CC[C@]3(C)C(CCC4[C@]5(C)C(CC[C@]43C)C(C)(C)[C@@H](O)[C@@H]5C(=O)O)C12 (stereo partly specified),inactive,inactive,,
O=C(O)/C=C/c1ccc2occc2c1O[C@@H]1O[C@H](CO)[C@@H](O)[C@H](O)[C@H]1O,inactive,inactive,,
COc1cc(C2OCC3(O)C(c4ccc(O[C@@H]5O[C@H](CO)[C@@H](O)[C@H](O)[C@H]5O)c(OC)c4)OCC23O)ccc1O (stereo partly specified),inactive,inactive,,
CC(=O)OCC1=C[C@@H]2OC(=O)C3=CO[C@@H](O[C@@H]4O[C@H](CO)[C@@H](O)[C@H](O)[C@H]4O)[C@H]1[C@@H]32,inactive,inactive,,
